Source: PubChem BioAssay
Bead autofluor = flagged as autofluorescent in microsphere protease counterscreen; compound autofluorescence counterscreen, microsphere flow cytometry; stronger effect = higher value; fluorescence intensity (no concentration beside the values); actives 3.1% (n = 360,000); AID 624483; in the data active = fluorescence intensity above about 16000; inconclusive = no clear call, values can overlap the other calls
BoNT A protease = BoNT/A light chain protease inhibitors, primary screen, biochemical, flow cytometry, MLPCN library; Botulinum neurotoxin type A light chain protease (Clostridium botulinum A str. ATCC 3502); multiplex microsphere protease substrate cleavage; inhibition, % at 10 µM; actives 0.17% (n = 360,000); AID 588499, 2011
BoNT F protease = BoNT/F light chain protease inhibitors, primary screen, biochemical, flow cytometry, MLPCN library | Botulinum neurotoxin type F light chain protease (Clostridium botulinum) | Multiplex microsphere protease cleavage assay | inhibition, % at 10 µM | actives 0.22% (n = 360,000) | AID 588497, 2011; in the data active = inhibition above about 35%, passing the limit was not always enough; inconclusive = no clear call, values can overlap the other calls
Anthrax LF prot = Bacillus anthracis LF protease inhibitors, primary screen, biochemical, multiplex microsphere, MLPCN library; Lethal factor (Bacillus anthracis), P15917; multiplex microsphere protease cleavage assay; inhibition, % at 10 µM; actives 0.12% (n = 360,000); AID 588501, 2011
Target sequence (P15917 whole entry, looked up): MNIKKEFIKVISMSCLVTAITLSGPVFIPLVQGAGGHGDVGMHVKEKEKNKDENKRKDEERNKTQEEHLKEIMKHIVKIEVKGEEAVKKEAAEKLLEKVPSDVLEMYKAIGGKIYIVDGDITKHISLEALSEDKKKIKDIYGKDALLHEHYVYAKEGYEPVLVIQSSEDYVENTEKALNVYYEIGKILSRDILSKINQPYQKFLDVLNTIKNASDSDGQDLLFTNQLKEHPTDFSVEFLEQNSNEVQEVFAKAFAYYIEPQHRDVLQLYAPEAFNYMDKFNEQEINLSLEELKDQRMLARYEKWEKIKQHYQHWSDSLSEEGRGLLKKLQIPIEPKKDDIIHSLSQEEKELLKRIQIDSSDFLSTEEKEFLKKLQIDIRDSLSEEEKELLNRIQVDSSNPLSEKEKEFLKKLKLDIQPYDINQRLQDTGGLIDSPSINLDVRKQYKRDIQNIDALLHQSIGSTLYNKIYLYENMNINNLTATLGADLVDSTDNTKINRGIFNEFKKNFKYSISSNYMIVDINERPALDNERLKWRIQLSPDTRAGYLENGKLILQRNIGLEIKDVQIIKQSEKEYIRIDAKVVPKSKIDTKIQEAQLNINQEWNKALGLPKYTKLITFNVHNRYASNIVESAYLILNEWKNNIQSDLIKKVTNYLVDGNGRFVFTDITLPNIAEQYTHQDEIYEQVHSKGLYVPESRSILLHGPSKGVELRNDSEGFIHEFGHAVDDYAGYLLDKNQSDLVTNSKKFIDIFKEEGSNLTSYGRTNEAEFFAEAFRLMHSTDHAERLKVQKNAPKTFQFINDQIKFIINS
Of the large screens only hits and unclear results are named; the others gave an inactive call. The list is not random: actives were taken first. Their share in the collection is about 3.5%. Rule as the data show it, unless noted: active = inhibition above about 30%; inconclusive = no clear call, values can overlap the other calls; inactive = below that.

COc1ccc(CC(=O)OCC(=O)NC(=O)NC23CC4CC(CC(C4)C2)C3)cc1	Bead autofluor 24237
CCOC(=O)c1sc(NC(=O)CSc2n[nH]c(-c3ccc(Cl)cc3Cl)n2)c(C#N)c1C	Bead autofluor 23279, BoNT A protease inconclusive
C=CCC[C@H](Cc1ccc(F)cc1)C(=O)OC[C@@H](NC(=O)[C@H](CC=C)CC(=O)NCCO)C(C)(C)C	none
CCn1ncc(Cl)c1C(=O)Nc1cc(Cl)ccc1Cl	Bead autofluor 22800
CN(C)C(=O)CSc1nnc(Cc2ccccc2)n1Cc1ccco1	none
O=C(Nc1nccs1)c1cccc(NC(=O)C(F)(F)F)c1	none
COc1ccc(OCCCC(=O)OCC(=O)Nc2ncc(Cl)cc2Cl)cc1	none
Cc1ccc(NC(=O)CC(O)(C(F)(F)F)C(F)(F)F)cc1	Bead autofluor 22690, BoNT A protease inconclusive
CC(C)Oc1ccc(C2NC(=O)c3ccccc3O2)cc1 (stereo not drawn)	BoNT F protease inconclusive
CCOc1ccc(NC(=O)Nc2cc(C)ccc2F)cc1	Bead autofluor 16132
Cc1ccccc1-n1c(O)c(C=Nc2ccc3c(c2)OCO3)c(=O)[nH]c1=O	Bead autofluor 22656, BoNT A protease inconclusive
N#Cc1c(OCC(=O)c2ccccc2)nc2c(c1-c1ccco1)CCc1ccccc1-2	Bead autofluor 18221
COc1ccc(C(=O)Nc2nc3c(s2)Cc2cc(OC)ccc2-3)cc1	none
CC1CCCCC1NC(=O)c1cn(C)c2ccc(S(=O)(=O)N3CCCC3)cc2c1=O (stereo not drawn)	Bead autofluor 20217, BoNT A protease inconclusive
O=C(CCSc1nc(-c2ccco2)cc(C(F)(F)F)n1)N1CCN(c2ccccc2)CC1	none
CCC(C)Nc1nc2c(C)cccn2c(=O)c1C=Nc1ccc(OC)cc1 (stereo not drawn)	none
O=c1[nH]c(Cc2ccccc2)nc2c1oc1ccccc12	Bead autofluor 21955
O=C(O)CSCNC(=O)C12CC3CC(CC(C3)C1)C2	Bead autofluor 16463
O=C(N1CCOCC1)N1CCN(c2nc(-c3ccccc3)cs2)CC1	Bead autofluor 22285
Cc1cccc(C)c1NC(=S)N/N=C/c1ccc(OCCC(C)C)cc1	Bead autofluor 20711
CCOC(=O)C1C(=O)CC(C)(O)C(C(=O)OCC)C1c1cc(Br)ccc1OC (stereo not drawn)	Bead autofluor inconclusive
O=C(NC1CCCC1)C(c1ccccn1)N(C(=O)c1csnn1)C1CC1 (stereo not drawn)	Bead autofluor 16748
CCOC(=O)c1cc(-c2ccc(N)cc2)sc1N	Bead autofluor 18171
Cc1cc(C)n(CC(O)COCc2ccccc2)n1 (stereo not drawn)	Bead autofluor 20483, BoNT A protease inconclusive
CCc1ccc(-c2nc(SCC(=O)c3c(N)n(C4CC4)c(=O)[nH]c3=O)n[nH]2)cc1	none
Cc1ccc(N(CC(O)CN2C(=O)NC(C)(C)C2=O)S(=O)(=O)c2ccc(C)cc2)cc1 (stereo not drawn)	none
CC(NC(=O)C1CCC(=O)N1Cc1ccccc1Cl)c1ccccc1 (stereo not drawn)	none
Oc1ccc(Cl)cc1CNCC1CCCO1 (stereo not drawn)	Bead autofluor 20694
CCOC(=O)C1=C(N)Oc2cc(C)oc(=O)c2C12C(=O)N1c3c(cc(OC)cc32)C(C)=CC1(C)C (stereo not drawn)	Bead autofluor 23174, BoNT A protease inconclusive
O=C(CN1CCOCC1)Nc1scc2c1c(=O)oc1ccccc12	Anthrax LF prot inconclusive
COc1ccc2cc(C(c3nnnn3Cc3ccccc3)N3CCCCCC3)c(=O)[nH]c2c1 (stereo not drawn)	Bead autofluor 18165
O=C(CCNC(=O)c1ccc(Br)o1)NCc1ccccn1	Bead autofluor 24852
NC(=O)CSc1nnc(-c2ccc(S(=O)(=O)N3CCCC3)cc2)n1Cc1ccco1	Bead autofluor 19668
CCOC(=O)c1oc2cccc(O)c2c1C	none
C=CCC(NC(C)c1ccccc1)c1ccco1 (stereo not drawn)	Bead autofluor 16630
CCOC(=O)c1cc2c(C)n(-c3ccc(N(C)C)cc3)c(C)c2cc(C(=O)OCC)c1=O	Bead autofluor 18745, BoNT A protease inconclusive
COc1cccc(Nc2nc3ccccc3nc2NS(=O)(=O)c2cccs2)c1	Bead autofluor 22498, BoNT A protease inconclusive
CCN(CC)CCCNC(=O)c1ccc(OCC(=O)Nc2ccccc2C(F)(F)F)c(OC)c1	none
CCc1[nH]c(=O)c(C#N)c2c1CSC(C)(C)C2	Bead autofluor 23170, BoNT A protease inconclusive
CC1CCCC(C)N1C(=O)COC(=O)c1n[nH]c(=O)c2ccccc12 (stereo not drawn)	none
COc1ccc(CCCNC(=O)C2Cc3c(-c4cccc(NC(C)=O)c4)ccnc3O2)cc1 (stereo not drawn)	none
O=C(NCCN1CCOCC1)c1cc2sccc2n1Cc1ccc(Cl)cc1	Bead autofluor 16131
CCOC(=O)c1c(NC(=O)CSc2nccn2C)sc(C(=O)NC)c1C	none
Cc1ccc(C(=O)C(OC(=O)CNC(=O)c2ccc(Cl)cc2)c2ccccc2)cc1 (stereo not drawn)	Bead autofluor 21549, BoNT A protease inconclusive
COc1ccc(C(CNC(=O)c2nn(-c3ccccc3)c(=O)c3ccccc23)N2CCOCC2)cc1 (stereo not drawn)	none
Cc1cccc(C)c1NC(=O)CN1CCc2ccccc2C1	BoNT F protease inconclusive
COc1ccc(Cn2nnnc2C(c2ccncc2)N2CCOCC2)cc1 (stereo not drawn)	none
Nc1nonc1C(=O)NCCN=Cc1cc(Cc2ccccc2)cc(Br)c1O	Bead autofluor 17444
OC[C@@H]1CN(Cc2ccco2)C[C@H](n2cnc3c(N4CCOCC4)ncnc32)O1	none
CCc1ccc2c(c1)C(c1cccs1)=NNC(c1cccnc1)=N2	Bead autofluor 19854, BoNT A protease inconclusive
CCc1nc2ccc(C(=O)Nc3cccc(NS(C)(=O)=O)c3)cn2c1N(CCC(C)C)CCN(C)C	none
Cc1ccc(-c2cc3nc(C)cc(NCc4ccco4)n3n2)cc1	Bead autofluor 16495
CCC(=O)N1CCN(c2ccc(Cl)cc2NC(=O)c2ccc(N3CCCC3)c([N+](=O)[O-])c2)CC1	Bead autofluor 18754
CCc1cn(S(=O)(=O)c2ccccc2OC)nc1N	none
CCCN(C(=O)CSc1nnc(-c2ccncc2)n1CCC)c1c(N)n(Cc2ccccc2)c(=O)[nH]c1=O	none
Cc1ccc(S(=O)(=O)N2CCOCC2)cc1C(=O)NCCc1ccc(Cl)cc1	none
Cc1nn(-c2ccccc2C(=O)O)c(=O)c2ccccc12	Bead autofluor 22783
COn1c(SC2CCCCC2)nc2ccccc2c1=O	Bead autofluor 17818
Nc1nc2c(ncn2[C@@H]2O[C@H](CNCc3ccccc3)[C@@H](O)[C@H]2O)c(=O)[nH]1	none
CCOc1ccc(Nc2oc(-c3cccc(Cl)c3)nc2C#N)cc1	Bead autofluor 23170, BoNT A protease inconclusive
NC(=O)CC(NC(=O)Cc1cccc2ccccc12)c1ccc(NCCc2ccccc2F)c([N+](=O)[O-])c1 (stereo not drawn)	none
CC(=NNC(=S)Nc1cccc(Cl)c1)c1ccccn1	BoNT F protease 62.8, Anthrax LF prot 41.1
